Each structure is given as a SMILES string. About 1,700 (3.3%) of roughly 52,000 compounds were called active. The full list was thinned out, with actives kept by preference. Unmarked numbers belong to inactive results. Rule as the data show it: active = survival mostly below about 52% (no sharp cut-off); inactive = mostly above about 56%.

This experiment deals with Wild type. Nature of the experiment: S. aureus survival, RN4220 and DeltatarO strains – OD600, teichoic acid synthesis inhibitors, primary screen (AID 463173). As to conditions: S. aureus RN4220 wild type/DeltatarO growth, OD600, 18 h, stronger effect = lower value, screened at 18.75 µg/mL (by protocol).
On to `Cc1ccccc1Cn1c(CN2CCC(C(=O)NCc3ccc(Cl)cc3)CC2)cc2ccccc21`, for which the survival is 60%.

`CCCOc1ccc(-c2nc(N3CCC(C)CC3)c3ccccc3n2)cc1`: the survival is -2% (active).

Turning to `Nc1ccc(-c2ccc(N)cc2C(F)(F)F)c(C(F)(F)F)c1`, the survival was 117%.

Regarding `Cc1c(Cl)cccc1-n1ncc(C(=O)N2CCN(C)CC2)c1C1CCN(C(=O)OC(C)(C)C)CC1`, the survival was 87%.

For `CCc1nc2sc3c(N4CCCCC4)ncnc3c2c2c1CCCC2`, the survival was 136%.

For `COc1ccc(CC(=O)NCc2ccc3c(c2)CCN3C(C)=O)cc1OC`, the survival was 78%.

Take `Cc1cccc(CC(=O)NC2CC(=O)N(c3ccccc3)C2)c1` (centres undefined): the survival is -6% (active).

With `Cc1ccc(CN2CCC(CNC(=O)Nc3ccc(Cl)cc3)C2)cc1` (centres undefined), the survival is 53%.

For the molecule `CC(=O)c1cccc(NC(=O)CCn2nc(C)c(S(=O)(=O)N3CCCCC3)c2C)c1`, the survival is 159%.

`CCc1cccc(NC(=O)c2c(C)oc3nc(C)nc(N4CCCC4)c23)c1`: the survival is 101%.

Turning to `CCc1cccc(-n2nnc(-c3nsc(NC(=O)c4ccc(C)cc4)n3)c2C)c1`, the survival was 53%.

As to `COc1cccc(C2C(C(=O)Nc3ccc(Cl)cc3)=C(C)Nc3c(C(=O)Nc4ccccc4)cnn32)c1OC` (centres undefined), the survival is 93%.

Take `Cc1cccc(-c2nc(CCNC(=O)COc3ccccc3)cs2)c1`: the survival was 73%.

With `CCOc1ccc(S(=O)(=O)N(CC(=O)NCc2ccccc2OC)c2ccccc2)cc1`, the survival is 58%.

For the molecule `Cc1cccc(NC(=O)c2ccc(F)c(S(=O)(=O)N3CCC4(CC3)OCCO4)c2)c1`, the survival is 71%.

Regarding `Cc1ccc(-n2nc(C)c3c(C)cc(=O)n(CC(=O)NC(C)c4ccccc4)c32)cc1` (centres undefined), the survival is 143%.

In the case of `CCOC(=O)c1ccc(N2CCN(c3ccccc3OC)CC2)c(NC(=O)Nc2ccc(CC)cc2)c1`, the survival is 80%.

For `Cc1ccc(Cn2c(C(=O)O)c(CNC3CCCCCC3)c3ccc(C)cc32)cc1`, the survival was 74%.

In the case of `c1ccc2sc(N3CCN(Cc4nnnn4C4CCCC4)CC3)nc2c1`, the survival was 104%.

`CCOC(=O)Cc1ccc(NC(=O)NCc2cccn2Cc2ccccc2)cc1`: the survival was -6% (active).

With `COc1cc2c(-c3ccccc3O)nc3c(c(C)nn3-c3ccccc3)c2cc1OC`, the survival is 63%.

On to `COc1ccc(NC(=O)CCNS(=O)(=O)c2cccc3nonc23)c(OC)c1`, for which the survival was 67%.

Regarding `COC(=O)c1ccccc1NC(=O)NCCc1c(C)nn(C)c1C`, the survival is 82%.

`Cc1onc(-c2c(Cl)cccc2Cl)c1C(=O)n1c(C)nc2ccccc21`: the survival is 105%.

`CCOC(=O)c1cc(-c2ccccc2)n(CC(=O)NC2CCC(C)CC2)c1C` (centres undefined): the survival was 81%.

Consider `CCCc1nc2sc3c(N4CCC(C)CC4)ncnc3c2c2c1CCCC2`, for which the survival was 75%.

On to `Cc1ccc(C(=O)COC(=O)c2cccc(NC(=O)c3ccc(Cl)cc3Cl)c2)cc1`, for which the survival was 81%.

Take `Cc1cc(C)c2sc(N3CCN(C(=O)c4ccc(N(C)C)cc4)CC3)nc2c1`: the survival is 136%.

With `COc1cc(NS(=O)(=O)c2ccc3c(c2)CCN3S(C)(=O)=O)cc(OC)c1`, the survival was 73%.

Turning to `Cc1ccc2nc(SCc3nc(-c4ccc(Cl)cc4)no3)[nH]c2c1`, the survival is -4% (active).

Turning to `O=C(CCn1cnc2onc(-c3ccc(F)cc3)c2c1=O)N1CCN(c2ccccc2)CC1`, the survival was 75%.

On to `NS(=O)(=O)c1ccc(CCNC(=O)CCn2c(=O)c3cccn3c3cccnc32)cc1`, for which the survival is 92%.

Consider `Cc1cccc(-c2nc3c4ccccc4nc(NCc4ccc(Cl)cc4)n3n2)c1`, for which the survival was 47%.

Turning to `CCc1cccc(NC(=O)C2CCN(S(=O)(=O)c3cccc(-c4noc(C)n4)c3)CC2)c1`, the survival is 80%.

On to `COc1ccc2c(c1)c(CC(=O)Nc1ccc(C(C)=O)cc1)c(C)n2C(=O)c1ccc(Cl)cc1`, for which the survival was 71%.

In the case of `COc1cccc(OCc2nc3ccccc3n2CCOc2ccccc2)c1`, the survival is 74%.

In the case of `Cc1ccc2oc(=O)n(CCNC(=O)Nc3ccccc3Cl)c2c1`, the survival was 90%.

Take `O=C(/C=C/c1ccccc1)NC1CCSC1=O` (centres undefined): the survival was 108%.

`CCOC(=O)C1CCCN(C(=O)c2nn(-c3ccc(OC)cc3)c(=O)c3c2c2ccccc2n3C)C1` (centres undefined): the survival is 125%.

For the molecule `COc1ccc(S(=O)(=O)c2c(C)c(NS(=O)(=O)c3ccccc3)cc(C)c2O)cc1`, the survival was 90%.

With `Cc1oc2ncnc(N3CCOCC3)c2c1C(=O)NCCc1ccccc1`, the survival is 85%.

As for `CN(C)C(=O)c1ccc(S(=O)(=O)NCc2ccc(Cl)cc2)s1`, the survival is 123%.

With `CCOC(=O)c1ccc(NC(=O)CC2C(=O)N(c3ccc(F)cc3)C(=O)N2Cc2ccc(C)cc2)cc1` (centres undefined), the survival was 61%.

As to `CC(C)(C)C(=O)NCCc1nc2ccccc2n1CCCCOc1ccccc1`, the survival was 79%.

As for `COc1cc(OC)c(OC)cc1CN1CCc2nc(N3CCN(C)CC3)ncc2C1`, the survival is 82%.

`CCN(CC)C(=O)c1ccc2c(c1)N(Cc1c(F)cccc1Cl)C(=O)c1ccccc1S2`: the survival was 16% (active).

As for `O=S(=O)(Nc1ccc(-c2ccc(N3CCCC3)nn2)cc1)c1ccc(C(F)(F)F)cc1`, the survival is 64%.

With `Cc1ccc(-c2nc(N3CCCC(C)C3)c3ccccc3n2)cc1` (centres undefined), the survival is -2% (active).

On to `Cc1ccccc1NC(=O)CSc1nc2ccc(NC(=O)COc3ccccc3F)cc2s1`, for which the survival is 81%.

Turning to `Cc1ccccc1N1CC(c2nc3ccccc3n2CCC2CCCCC2)CC1=O` (centres undefined), the survival is 12% (active).

Consider `COCCNC(=O)c1ccc2c(=O)n(CCOC)c(SCC(=O)c3c[nH]c4ccccc34)nc2c1`, for which the survival was -1% (active).

`Cc1ccc(NC(=O)Cn2cc(S(=O)(=O)N3CCCC3)c(S(=O)(=O)N3CCCC3)c2)cc1F`: the survival was 126%.

With `Cc1cccc(C)c1NC(=O)CN1C(=O)CCSc2ccc(S(=O)(=O)N3CCCC3)cc21`, the survival was 72%.

For `CCC(=O)C1=C(c2ccc(F)cc2)N(C(=O)CC)n2c(nnc2-c2ccc(OC)cc2)S1`, the survival is 53%.

Consider `CC(=O)N1SC(N)=NC1c1ccccc1` (centres undefined), for which the survival is 111%.

Take `Cc1ccccc1Nc1c(-c2ccccc2)nc2cccc(C)n12`: the survival was 73%.

Take `Cc1cc(C)cc(NC(=O)C2CCN(S(=O)(=O)c3cn(C)cn3)CC2)c1`: the survival was 73%.

Regarding `CCCSCCCNC(=O)C1CCN(c2nc3ccccc3nc2C(F)(F)F)CC1`, the survival was -3% (active).

For the molecule `CCN(CC)c1ccc(NC(=O)c2sc3ccccc3c2Cl)cc1`, the survival is 15% (active).

`COCc1[nH]nc2c1C(c1ccccc1C(F)(F)F)C(C#N)=C(N)O2` (centres undefined): the survival was 114%.

As to `CCCCCN1C(C(=O)c2ccccc2)=C(OC(=O)CC)c2ccccc2S1(=O)=O`, the survival is -4% (active).

As to `CCOC(=O)c1cnc2c(ccc3ccccc32)c1Nc1ccc(OC)c(OC)c1`, the survival was 5% (active).

Turning to `O=C(Nc1ccccc1Cl)c1sc2cccc(Cl)c2c1Cl`, the survival was 72%.

For `Cc1cc(Br)ccc1NC(=O)CN1C(=O)c2cccnc2Sc2ccccc21`, the survival is 85%.

As to `COc1cc(NS(=O)(=O)c2cc(Br)cc3c2N(C(C)=O)C(C)C3)cc(OC)c1` (centres undefined), the survival was -3% (active).

With `O=C(COCc1cc(-c2ccco2)on1)Nc1cc(Cl)ccc1O`, the survival is -2% (active).

`COc1cccc(NC(=O)Cn2c(=O)n(Cc3ccc4c(c3)OCO4)c(=O)c3oc4ccccc4c32)c1`: the survival was 80%.

Consider `CCC(=O)N1CCc2cc(S(=O)(=O)NC(C(=O)NCCc3ccccc3)C(C)C)ccc21` (centres undefined), for which the survival is 83%.

For `CCCNC(=O)C1CCC(Cn2c(=O)c3sccc3n(CC(=O)N(CC)CC)c2=O)CC1` (centres undefined), the survival was 128%.

Turning to `CSc1cccc(Nc2cc(C(=O)NCCc3ccc(Cl)cc3)c3ccccc3n2)c1`, the survival was 120%.

As for `CC(=O)c1ccc(NS(=O)(=O)c2cnc(N)nc2)cc1`, the survival was 1% (active).

With `Cc1ccc(NC(=O)Cn2ccn(-c3ccc(F)c(F)c3)c(=O)c2=O)cc1C`, the survival was 78%.

As to `Cc1ccc(C(=O)/C=C/c2cn(CC(O)CN3CCCCCC3)c3ccccc23)cc1` (centres undefined), the survival was 28% (active).

Take `Cc1ccc(N2CCN(S(=O)(=O)c3ccc(-n4cnnn4)cc3)CC2)c(C)c1`: the survival is 97%.

In the case of `Cn1ncc2c(NCc3ccc(Cl)cc3)ncnc21`, the survival was 75%.

Regarding `CCOCCCN(Cc1ccco1)C(=O)c1cc2c(=O)[nH]c3ccc(C)cc3c2s1`, the survival was 127%.

For the molecule `COc1ccc(-c2cc(C(F)(F)F)nc(NCc3ccccc3)n2)cc1OC`, the survival was 66%.

Take `Cc1ccc(-c2nc(NC(=O)CSc3ncnc4sc5c(c34)CCC(C)C5)ns2)cc1` (centres undefined): the survival is 75%.

Consider `COC(=O)c1sc2nc(C)cc(C)c2c1N`, for which the survival is 103%.

As for `Fc1ccc(C(NCCc2ccc(Cl)cc2)c2nnc(-c3ccccc3Cl)o2)cc1` (centres undefined), the survival is 11% (active).

As to `COc1ccc(Cn2ccc3nc(C)c(C(=O)Nc4ccc(OC)cc4)cc3c2=O)cc1`, the survival is 85%.

Take `CN(C)CCNC(=O)c1ccc(Cn2c(=O)c3cccn3c3cccnc32)cc1`: the survival was 89%.

Take `CC(=O)c1ccc(N2CCN(C(=O)CCS(=O)(=O)c3ccc4c(c3)oc(=O)n4C)CC2)cc1`: the survival is 89%.

On to `CCn1c(CN2CCCCC2)nc2cc(NC(=O)COc3ccccc3C(C)(C)C)ccc21`, for which the survival was 122%.

For `CCN1CCN(C(c2ccccc2F)c2c(O)cc(C)n(CCOC)c2=O)CC1` (centres undefined), the survival was 45%.

As to `N#Cc1c(NC(=O)c2ccco2)sc2c1CCCC2`, the survival was 104%.

With `CC1CCC(Nc2nc3c(-c4ccc(Cl)cc4)nnn3c3ccccc23)CC1` (centres undefined), the survival was 25%.

Take `CNC(=O)C1CCC(Cn2c(=O)[nH]c3ccsc3c2=O)CC1` (centres undefined): the survival is 80%.

Turning to `CCOc1ccc(C(=O)NCCc2sc(-c3ccc(C)cc3)nc2C)cc1`, the survival is -3% (active).

For `Cc1cn2c(=O)cc(COC(=O)c3ccc(NC(=O)C(C)Oc4ccccc4)cc3)nc2s1` (centres undefined), the survival was 0% (active).

`C=CCc1c(C)nc(SC)[nH]c1=O`: the survival was 114%.

Regarding `Cc1cc(S(=O)(=O)Nc2ccc3oc4c(c3c2)CCCC4)ccc1Cl`, the survival is 46%.

In the case of `Cc1ccc(CNC(=O)c2ccc3c(c2)NC(=O)C(CS(=O)(=O)Cc2cccc(F)c2)N3)cc1` (centres undefined), the survival is 117%.

Take `COc1ccc(C(=O)CSc2nc3cc(C(=O)NC4CCCC4)ccc3c(=O)n2CC2CCCO2)cc1` (centres undefined): the survival was 76%.
